# Casp6 inh: human caspase-6 inhibitors, primary screen, biochemical, VEID-R110 fluorescence, single point, set 2; actives 0.53% (n = 350,000); P55212; inhibition, % at 12.5 µM; purified caspase-6, Z-VEID-R110 cleavage fluorescence;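 active means mean inhibition across replicates at least about 35%, with every replicate also reaching that limit, limit read from the data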;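 further: 0% = median of neutral control wells and 100% = no fluorescence left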
# Target sequence (P55212 24-179 limits assumed): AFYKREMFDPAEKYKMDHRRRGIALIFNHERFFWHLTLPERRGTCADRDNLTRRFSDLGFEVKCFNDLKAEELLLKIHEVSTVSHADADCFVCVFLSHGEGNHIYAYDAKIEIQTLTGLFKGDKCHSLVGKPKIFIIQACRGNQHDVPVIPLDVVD
# Target sequence (P55212 194-293 limits assumed): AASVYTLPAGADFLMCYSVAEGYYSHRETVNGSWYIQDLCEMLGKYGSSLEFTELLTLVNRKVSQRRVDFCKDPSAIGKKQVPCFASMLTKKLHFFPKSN
# UBC9 SUMO inh: inhibitors of in vitro SUMOylation cascade, primary screen, biochemical, HTRF, uHTS | HTRF SUMOylation assay, SAE1/SAE2 + UBC9 | actives 0.36% (n = 290,000) | SUMO-conjugating enzyme UBC9 (Homo sapiens), P63279 | inhibition, % at 35 µM; in the data active means inhibition above about 50%, passing the limit was not always enough
# NSD2 HMT inh: NSD2 histone methyltransferase inhibitors, primary screen, biochemical, AlphaScreen, single concentration, set 2; NSD2 peptide methylation, 120 min; inhibition, % at 12.5 µM; actives 0.54% (n = 310,000); AID 743445, 2014; in the data active means inhibition above about 50%
# SIRT5 block: SIRT5 desuccinylase inhibitors, primary screen, biochemical, fluorescence imaging, single point, set 5; actives 1.1% (n = 330,000); Purified SirT5, succinyl-peptide AMC, trypsin-coupled fluorescence; inhibition, % at 15 µM; AID 652115, 2013; NAD-dependent protein deacylase sirtuin-5, mitochondrial (Homo sapiens), Q9NXA8; in the data active means inhibition above about 15%
# Target sequence (Q9NXA8 whole entry, looked up): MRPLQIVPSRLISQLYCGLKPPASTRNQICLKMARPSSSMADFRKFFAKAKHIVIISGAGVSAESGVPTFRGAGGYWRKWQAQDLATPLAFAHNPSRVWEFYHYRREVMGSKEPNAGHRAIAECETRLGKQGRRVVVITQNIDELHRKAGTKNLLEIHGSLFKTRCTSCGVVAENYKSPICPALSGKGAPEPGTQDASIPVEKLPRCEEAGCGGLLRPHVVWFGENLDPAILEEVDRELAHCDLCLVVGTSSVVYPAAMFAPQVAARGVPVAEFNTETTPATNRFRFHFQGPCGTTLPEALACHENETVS
# CASP1 counter: human caspase-1 inhibitors, dose response, selectivity assay for caspase-6 inhibitor project, biochemical, Z-YVAD-R110 fluorescence, cherry-pick, set 2. shares compounds with Casp6 inh. purified caspase-1, Z-YVAD-R110 cleavage fluorescence. activity change, negative = inhibition, % at 35 µM. 100 tested, under 10 active. AID 743289, 2014;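 active means compounds lowering fluorescence whose fitted half-maximal concentration is no more than twice their top tested dose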
# AlphaScreen art: AlphaScreen signal interference with preloaded methylated product, dose response, artefact control for NSD2 inhibitor project, biochemical, cherry-picked samples | AC35, µM (doses to about 10 µM), inactives show at the highest dose activity change, negative = signal loss | shares compounds with NSD2 HMT inh | AlphaScreen artifact counterscreen, preloaded methylated H4 peptide | actives 9.4% (n = 1,500); call rule not given here
# Active calls of the source: *; · = no result shown. The list is not random: actives were taken first. Their share in the collection is about 1.6%.
SMILES,Casp6 inh,UBC9 SUMO inh,NSD2 HMT inh,SIRT5 block,AlphaScreen art,others
C/C(=C\C(=O)c1ccccc1)Nc1ccc(O)cc1,·,85,78*,·,-4%,
CCn1c(C)cc(=S)c2ccccc21,·,11,104*,·,-18%,
CCN1CCN(CCCNC(=O)c2ccc3c(c2)NC(=O)/C(=C\c2cccc(C)c2)S3)CC1,-82,6,51*,-3,-5%,
COc1ccc2c3c(n(C)c2c1)[C@@H](CO)N(Cc1nccs1)CC31CN(C(=O)CN(C)C)C1,0,·,·,4,·,
COc1cccc(CN2CCC(Oc3ccc(C(=O)N4CCCCC4)cc3)CC2)c1O,4,7,58*,1,-4%,
O=C(NC1CCCCC1)N[C@H]1CC[C@@H](CC(=O)N2CCOCC2)O[C@@H]1CO,0,·,·,2,·,
O=c1[nH]c(Nc2ccc(F)cc2)cc2ccccc12,100*,·,97*,2,·,CASP1 counter=6
O=C(C[C@H]1CC[C@H]2[C@@H](COC[C@H](O)CN2Cc2cc(F)ccc2F)O1)N[C@@H]1CCN(Cc2ccccc2)C1,-4,·,·,8,·,
CCOCCCNC1=C(Cl)C(=O)c2ccccc2C1=O,8,85,81*,6,-14%,
Cc1ccc(S(=O)(=O)Nc2ccc3c(c2)C(=O)N([C@@H](C)CO)C[C@H](C)[C@@H](CN(C)C(=O)Nc2c(C)noc2C)OCCCC[C@@H](C)O3)cc1,-3,·,·,-9,·,
C[C@H](CO)N1C[C@H](C)[C@H](CN(C)S(=O)(=O)c2ccccc2)Oc2c(NC(=O)Nc3ccc(F)cc3)cccc2C1=O,·,·,·,-3,·,
Cc1ccc(NC(=O)CN(C)C(=O)c2cccc(-n3cccc3)c2)cc1,82*,·,24,2,·,CASP1 counter=11
CC1CCCN(C(=O)COC(=O)C2CCN(S(=O)(=O)c3c(Cl)cccc3Cl)CC2)C1 (stereo unspecified),-3,·,0,18*,·,
O=C(C[C@H]1C[C@H]2c3cc(NC(=O)CC4CC4)ccc3O[C@H]2[C@H](CO)O1)NCc1ccc(Cl)cc1,-1,·,·,-1,·,
O=C(c1ccccc1)N1CC[C@@H]2[C@H]1c1cc(C#CC3CCCCC3)ccc1N[C@@H]2CO,-1,·,·,6,·,
COc1cc(NCCCCC(C)N)c2nccc(C)c2c1 (stereo unspecified),93*,·,129*,·,-11%,CASP1 counter=-5
CO[C@@H]1CN(C)C(=O)c2cc(NC(=O)c3cnccn3)ccc2OC[C@H](C)N(C)C[C@H]1C,-10,·,·,4,·,
Cc1c(NC(=O)C(C)OC(=O)c2ccc([N+](=O)[O-])s2)c(=O)n(-c2ccccc2)n1C (stereo unspecified),94*,8,115*,-3,-2%,CASP1 counter=4
CC(C)CCNC(=O)C1CCN(S(=O)(=O)c2ccc3nc4c(c(C(=O)O)c3c2)CCCCC4)CC1,4,-7,-1,0,·,
Cc1noc(C)c1NC(=O)Nc1ccc2c(c1)C(=O)N([C@H](C)CO)C[C@@H](C)[C@@H](CN(C)S(=O)(=O)c1cn(C)cn1)OCCCC[C@H](C)O2,1,·,·,0,·,
CC(=O)Nc1ccc(S(=O)(=O)Nc2nc3ccccc3nc2Nc2cccc(O)c2)cc1,3,12,·,5,·,
COCCCNC(=S)Nc1cccc2ncccc12,1,44,86*,·,-1%,
O=C(Nc1ccccc1)N1CC(=O)N2[C@H](C1)[C@H](c1ccc(C#CC3CCCCC3)cc1)[C@@H]2CO,0,·,·,-2,·,
C[C@@H]1CN([C@@H](C)CO)C(=O)c2cccc(NS(=O)(=O)c3ccc(Cl)cc3)c2O[C@@H]1CN(C)C(=O)NC1CCCCC1,-3,·,·,-1,·,
C/C=C/c1ccc([C@H]2[C@H]3CN(C(=O)Nc4ccc(OC)cc4)CC(=O)N3[C@H]2CO)cc1,2,·,·,2,·,
SMILES,Casp6 inh,UBC9 SUMO inh,NSD2 HMT inh,SIRT5 block,AlphaScreen art,others
COc1ccc2c3c([nH]c2c1)[C@@H](CO)N(C(=O)C1CCC1)CC31CN(Cc2nccs2)C1,-4,·,·,0,·,
COC(=O)[C@@H]1[C@@H](CO)[C@@H]2Cn3c(ccc(-c4ccc(F)cc4)c3=O)[C@@H]2N1C(=O)C1CCC1,0,·,·,-8,·,
COc1ccc(NC(=O)COC(=O)c2ccc3ccccc3n2)cc1,1,·,0,-3,·,
CC1Oc2ccc(C#N)cc2N(Cc2cccc(F)c2)C1=O (stereo unspecified),-1,·,55*,-6,-1%,
COc1ccc(S(=O)(=O)Nc2ccc3c(c2)C(=O)N([C@@H](C)CO)C[C@@H](C)[C@@H](CN(C)S(=O)(=O)c2ccc(C)cc2)OCCCC[C@H](C)O3)cc1,-2,·,·,8,·,
CCCC#Cc1ccc2c(c1)O[C@H](CN(C)C(=O)Nc1ccc(OC)cc1)[C@H](C)CN([C@H](C)CO)S2(=O)=O,-3,·,·,4,·,
Cc1cccc(NCCNc2cccc(C)c2)c1,·,6,56*,·,-4%,
COc1ccc(CNC(=O)C[C@H]2C[C@H]3c4cc(NS(=O)(=O)c5ccc(F)cc5)ccc4O[C@H]3[C@@H](CO)O2)cc1,-3,·,·,1,·,
CCN(Cc1ccccc1)C(=O)CSc1nc(C)cc(=O)[nH]1,2,13,12,22*,·,
O=C(NC1CCC1)[C@@H]1[C@@H](CO)[C@@H]2Cn3c(ccc(C4=CCCC4)c3=O)[C@@H]2N1C(=O)C1CCCC1,-3,·,·,-7,·,
O=C(O)CC(CCc1ccccc1)OC1OC(CO)C(O)C(O)C1O (stereo unspecified),71*,39,·,3,·,CASP1 counter=22
O=C(CCC(=O)OCc1ccc(C(=O)Oc2ccc(Cl)cc2)cc1)Nc1ccccc1,·,4,-3,·,·,
COc1ccccc1C#Cc1ccc([C@@H]2[C@@H](CO)N3CCCCN(C(=O)C4CCCC4)C[C@@H]23)cc1,1,·,·,10,·,
CN1/C(=C\C=C2/SC(=S)NC2=O)C(C)(C)c2ccccc21,-15,3,·,-1,·,
Cn1nc(-c2ccccn2)nc2c(=O)n(C)c(=O)nc1-2,95*,102*,·,3,·,CASP1 counter=-3
CC1=NN(c2ccc(S(=O)(=O)O)cc2Cl)C(=O)C1,47*,83*,71*,1,0%,
Cc1cc(C=O)c(C)n1-c1ccc(Cl)c(C(=O)O)c1,54*,9,167*,7,-8%,CASP1 counter=3
Nc1c2c(=O)oc(-c3ccccc3)cc2nn1-c1ccccc1,·,-10,126*,·,-9%,
CCCC#Cc1cnc2c(c1)C(=O)N([C@@H](C)CO)C[C@@H](C)[C@H](CN(C)C(=O)Nc1ccc(OC)cc1)O2,-2,·,·,-1,·,
CC1(C)Cc2c(c(-c3ccco3)[nH]c(=O)c2C#N)CO1,·,14,58*,·,0%,
CCC(=O)Nc1ncc2c(n1)CC(c1ccco1)CC2=O (stereo unspecified),·,45,0,·,·,
N=C1SCC(=O)N1c1ncc(Cc2cccc(Cl)c2)s1,-6,-22,80*,-3,-1%,
CC(C)Sc1nnc([C@H](Cc2c[nH]c3ccccc23)NC(=O)OC(C)(C)C)o1,·,-5,54*,·,-7%,
O=C(CN1CCOCC1)NCCc1ccccc1,2,7,-1,-7,·,
CCC(=O)Nc1ccc2c(c1)C(=O)N(C)C[C@H](OC)[C@H](C)CN(Cc1cccc(F)c1)[C@@H](C)CO2,-1,·,·,2,·,

# Screening results from PubChem BioAssay.
